# Data reported in PubChem BioAssay (Tox21).
# “And” between values parts separate entries of the source, which are not always exact repeats. Identical values can stand only once. Records with an inconclusive call do not appear. A call without a number means that no potency is given here. Some compounds were tested as several samples or in several runs, with calls that do not always agree. The source made the active and inactive calls. Unless noted, the call rests on the fitted dose curve; in most records, active means well fitted curve in the direction sought with a large enough effect in the repeat runs; inconclusive means weak or mixed curves; inactive means no such curve, though single readings can be large; an effect the other way counts as inactive or inconclusive.
# Columns and labels:
# [1] = target: Thyrotropin receptor (Homo sapiens) (UniProt P16473); assay: qHTS assay to identify small molecule agonists of the thyroid stimulating hormone receptor (TSHR) signaling pathway (AID 1224843; calls by dose curve; further: nearly all actives have a fitted effect of over 45% in size; further: potency means the concentration at half of the fitted maximal effect)
# Sequence of Thyrotropin receptor (Homo sapiens) (P16473 whole entry, looked up): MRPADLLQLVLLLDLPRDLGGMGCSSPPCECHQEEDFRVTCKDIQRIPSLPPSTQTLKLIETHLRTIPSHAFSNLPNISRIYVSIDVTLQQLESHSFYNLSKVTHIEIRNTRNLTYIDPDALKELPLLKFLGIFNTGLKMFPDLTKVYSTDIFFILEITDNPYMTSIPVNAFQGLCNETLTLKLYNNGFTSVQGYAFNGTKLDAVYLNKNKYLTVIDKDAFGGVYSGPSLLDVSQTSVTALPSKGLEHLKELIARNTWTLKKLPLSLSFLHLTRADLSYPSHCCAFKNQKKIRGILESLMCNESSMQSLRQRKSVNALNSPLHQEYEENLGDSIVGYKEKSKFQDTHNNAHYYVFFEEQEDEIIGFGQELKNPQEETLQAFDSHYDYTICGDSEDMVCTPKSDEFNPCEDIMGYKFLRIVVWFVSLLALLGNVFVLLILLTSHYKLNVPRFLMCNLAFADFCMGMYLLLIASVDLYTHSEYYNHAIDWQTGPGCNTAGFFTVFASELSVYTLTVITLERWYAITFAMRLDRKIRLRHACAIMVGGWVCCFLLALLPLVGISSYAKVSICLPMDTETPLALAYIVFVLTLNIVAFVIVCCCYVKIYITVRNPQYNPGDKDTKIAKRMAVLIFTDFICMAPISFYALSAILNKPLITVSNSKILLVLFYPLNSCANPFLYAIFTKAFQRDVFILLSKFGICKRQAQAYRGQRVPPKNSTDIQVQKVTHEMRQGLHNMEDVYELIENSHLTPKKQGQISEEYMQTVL
# How it was run: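 Agonist-mode screen: TSHR HEK293 cells received test chemicals for half an hour at room temperature, then HTRF cAMP detection reagents for one hour prior to fluorescence measurement. Each chemical ran as a 15-concentration series, triplicated.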
# [2] = qHTS assay to identify small molecule agonists of the hypoxia (HIF-1) signaling pathway - cell viability counter screen (AID 1224844; calls by dose curve; further: nearly all actives have a fitted effect of over 50% in size; further: potency means the concentration at half of the fitted maximal effect)
# How it was run: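 Same wells as the HIF-1 reporter screen; ME-180 cells carrying HRE-bla, 17 hr treatment at 37C; CellTiter-Glo luminescence read after 30 min at room temperature.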
# [3] = qHTS assay to identify small molecule agonists of the hypoxia (HIF-1) signaling pathway (AID 1224846; active means well fitted activation curve with a large enough effect in the signal ratio in the repeat runs, not every such curve was filed as active; the % refers to the signal ratio)
# How it was run: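 In ME-180 cells bearing an HRE-bla construct, 17 h treatment with DMSO-dissolved compounds at 37C was followed by CCF4-AM loading to quantify reporter induction.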
# [4] = qHTS assay to identify small molecule agonists of H2AX - cell viability counter screen (AID 1224847; calls by dose curve; further: nearly all actives have a fitted effect of over 30% in size; further: potency means the concentration at half of the fitted maximal effect)
# How it was run: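 For this counter screen, overnight-attached CHO-K1 cells received test compounds (15 concentrations, 0.76% DMSO final); 3 hr later at 37C, CellTiter-Glo reagent was added and luminescence recorded after 30 min at room temperature.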
# [5] = qHTS RealTime-Glo MT Cell Viability Assay in HepG2 cells - 24 hour (AID 1224867); further: nearly all actives have a fitted effect of over 50% in size; further: potency means the concentration at half of the fitted maximal effect
# How it was run: (§1)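 HepG2 suspension premixed with RealTime-Glo reagents is plated at 600 cells per well and left 5 h at 37 C/5% CO2. Compounds in DMSO then go in, and bioluminescence reflecting viable cell number is recorded over 40 h.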
# [6] = qHTS RealTime-Glo MT Cell Viability Assay in HEK293 cells - 32 hour (AID 1224868); further: nearly all actives have a fitted effect of over 50% in size; further: potency means the concentration at half of the fitted maximal effect
# How it was run: (§2)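 Reads taken at 0, 8, 16, 24, 32 and 40 h from the same wells. HEK293 cells (600/well) carried RealTime-Glo reagents from seeding, with compound added after a 5 h settle at 37 C.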
# [7] = A CellTox Green Cytotoxicity Assay to monitor cytotoxicity in HEK293 cells - 0 hour (AID 1224869); further: nearly all actives have a fitted effect of over 50% in size; further: potency means the concentration at half of the fitted maximal effect
# How it was run: (§3)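 Homogeneous no-lysis format: HEK293 cell suspension mixed with CellTox Green reagent, seeded, incubated 5 h at 37 C/5% CO2, then dosed by pintool with compound in DMSO.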
# [8] = qHTS RealTime-Glo MT Cell Viability Assay in HepG2 cells - 40 hour (AID 1224870); further: nearly all actives have a fitted effect of over 50% in size; further: potency means the concentration at half of the fitted maximal effect
# How it was run: (§4)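 HepG2 cells (600/well) mixed with RealTime-Glo MT reagent, settled 5 h at 37 C/5% CO2 before compound addition. Nonlytic NanoLuc luminescence from viable-cell prosubstrate reduction read repeatedly during 40 h treatment at 37 C.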
# [9] = A CellTox Green Cytotoxicity Assay to monitor cytotoxicity in HEK293 cells - 40 hour (AID 1224871); further: nearly all actives have a fitted effect of over 45% in size; further: potency means the concentration at half of the fitted maximal effect
# How it was run: as §3
# [10] = qHTS RealTime-Glo MT Cell Viability Assay in HEK293 cells - 16 hour (AID 1224872); further: nearly all actives have a fitted effect of over 50% in size; further: potency means the concentration at half of the fitted maximal effect
# How it was run: as §2
# [11] = qHTS RealTime-Glo MT Cell Viability Assay in HepG2 cells - 8 hour (AID 1224873); further: nearly all actives have a fitted effect of over 55% in size
# How it was run: as §4
# [12] = qHTS RealTime-Glo MT Cell Viability Assay in HEK293 cells - 40 hour (AID 1224874); conditions: RealTime-Glo luminescence; max response: stronger effect = lower value; further: nearly all actives have a fitted effect of over 50% in size; further: potency means the concentration at half of the fitted maximal effect
# How it was run: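 Measured as luminescence from the same continuously cultured HEK293 wells at successive time points (0, 8, 16, 24, 32, 40 h) after compound addition. Reagent present from seeding; dosing at 5 h; incubation 37 C.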
# [13] = A CellTox Green Cytotoxicity Assay to monitor cytotoxicity in HEK293 cells - 24 hour (AID 1224875); further: nearly all actives have a fitted effect of over 45% in size; further: potency means the concentration at half of the fitted maximal effect
# How it was run: as §3
# [14] = qHTS RealTime-Glo MT Cell Viability Assay in HepG2 cells - 32 hour (AID 1224877); further: nearly all actives have a fitted effect of over 55% in size; further: potency means the concentration at half of the fitted maximal effect
# How it was run: as §1
# [15] = A CellTox Green Cytotoxicity Assay to monitor cytotoxicity in HepG2 cells - 24 hour (AID 1224878); further: nearly all actives have a fitted effect of over 45% in size; further: potency means the concentration at half of the fitted maximal effect
# How it was run: (§5)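 Fluorescent DNA-binding dye, 600 HepG2 cells/well, 5 h preincubation then compound in DMSO; same plates read at 0–40 h, 37 C.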
# [16] = A CellTox Green Cytotoxicity Assay to monitor cytotoxicity in HepG2 cells - 40 hour (AID 1224879); further: nearly all actives have a fitted effect of over 40% in size; further: potency means the concentration at half of the fitted maximal effect
# How it was run: as §5
# [17] = A CellTox Green Cytotoxicity Assay to monitor cytotoxicity in HepG2 cells - 16 hour (AID 1224876); further: nearly all actives have a fitted effect of over 45% in size; further: potency means the concentration at half of the fitted maximal effect
# How it was run: as §5
# [18] = qHTS assay to identify small molecule antagonists of the estrogen related receptor (ERR) signaling pathway from Tox21 library (AID 1224848); further: nearly all actives have a fitted effect of over 50% in size; further: potency means the concentration at half of the fitted maximal effect
# How it was run: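 Quantitative high-throughput format: ERR reporter cells (2,000/well) pre-incubated 6 h, treated 18 h at 37 C with compounds in DMSO alongside positive and negative controls, then read by ONE-Glo luminescence.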
# [19] = qHTS assay to identify small molecule agonists of H2AX (AID 1224845; active means well fitted activation curve with a large enough effect in the signal ratio in the repeat runs, not every such curve was filed as active; the % refers to the signal ratio)
# How it was run: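 Wild-type CHO-K1 cells, plated overnight, exposed 3hr at 37C to 15 concentrations (0.76% DMSO final). Lysed, then HTRF anti-pH2AX (S139) cryptate and anti-H2AX-d2 antibodies, 24 hr room temperature; 665/620 nm emission read.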
# [20] = qHTS assay to identify small molecule agonists of the estrogen related receptor (ERR) signaling pathway from Tox21 library (AID 1224849; calls by dose curve; further: nearly all actives have a fitted effect of over 15% in size); conditions: ERR reporter cell line, ONE-Glo luciferase, 18 h
# How it was run: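 Reporter cells (ERR, NTP source) treated with Tox21 10K compounds 18 h, 37 C. Readout: ONE-Glo luminescence, 30 min RT.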
compound,measurement,setting,value
CCCCCCCCCC(=O)OC,Potency,[1],inactive
same,Potency,[2],inactive
same,Potency,[3],inactive
same,Potency,[4],inactive
same,Potency,[5],inactive
same,Potency,[6],inactive
same,Potency,[7],inactive
same,Potency,[8],inactive
same,Potency,[9],inactive
same,Potency,[10],inactive
same,Potency,[11],inactive
same,max response,[12],7.54% (inactive) and -2.85% (inactive)
same,Potency,[13],inactive
same,Potency,[14],inactive
same,Potency,[15],inactive
same,Potency,[16],inactive
CC(=O)Oc1ccccc1C(=O)Nc1ncc([N+](=O)[O-])s1,Potency,[1],inactive
same,Potency,[2],inactive
same,Potency,[4],9.16 µM (active) and 24.7 µM (active)
same,Potency,[7],inactive
same,Potency,[9],inactive
same,Potency,[11],inactive
same,Potency,[13],inactive
same,Potency,[17],inactive
same,Potency,[14],inactive
same,Potency,[15],inactive
same,Potency,[16],11.2 µM (active)
O=C1OC2(c3cc(Br)c(O)c(Br)c3Oc3c2cc(Br)c(O)c3Br)c2c(Cl)c(Cl)c(Cl)c(Cl)c21,Potency,[1],inactive
same,Potency,[2],19.5 µM (active) and 29.7 µM (active)
same,Potency,[3],inactive
same,Potency,[4],7.14 µM (active)
same,Potency,[18],inactive
same,Potency,[6],inactive
same,Potency,[7],43.7 µM (active) and 26.5 µM (active)
same,Potency,[8],inactive
same,Potency,[9],4.91 µM (active) and 29.7 µM (active)
same,Potency,[10],inactive
same,Potency,[11],inactive
same,max response,[12],-3.53% (inactive)
same,Potency,[13],3.9 µM (active) and 26.5 µM (active)
same,Potency,[17],3.1 µM (active) and 14.9 µM (active)
same,Potency,[14],inactive
same,Potency,[15],3.1 µM (active) and 23.6 µM (active)
same,Potency,[16],3.1 µM (active) and 14.9 µM (active)
Cc1c(C(N)=O)cc([N+](=O)[O-])cc1[N+](=O)[O-],Potency,[1],inactive
same,outcome,[19],inactive
same,Potency,[3],inactive
same,Potency,[4],inactive
same,Potency,[5],inactive
same,Potency,[6],inactive
same,Potency,[7],inactive
same,Potency,[8],inactive
same,Potency,[9],inactive
same,Potency,[10],inactive
same,Potency,[11],inactive
same,max response,[12],1.58% (inactive) and 7.25% (inactive)
same,Potency,[13],inactive
same,Potency,[17],inactive
same,Potency,[14],inactive
same,Potency,[15],inactive
same,Potency,[16],inactive
c1ccc2c(c1)Oc1ccccc1S2,Potency,[1],inactive
same,Potency,[2],inactive
same,Potency,[3],inactive
same,Potency,[4],inactive
same,Potency,[5],inactive
same,Potency,[6],inactive
same,Potency,[7],inactive
same,Potency,[8],inactive
same,Potency,[9],49.8 µM (active) and inactive
same,Potency,[10],inactive
same,Potency,[11],inactive
same,max response,[12],-19.5% (inactive) and -6.23% (inactive)
same,Potency,[17],inactive
same,Potency,[14],inactive
same,Potency,[15],inactive
same,Potency,[16],inactive
O=C1c2cccc(O)c2C(=O)c2c(O)cccc21,Potency,[1],inactive
same,Potency,[2],inactive
same,Potency,[3],inactive
same,Potency,[4],inactive
same,Potency,[5],inactive
same,Potency,[7],inactive
same,Potency,[9],inactive
same,Potency,[11],inactive
same,Potency,[13],inactive
same,Potency,[17],inactive
same,Potency,[14],inactive
same,Potency,[15],inactive
same,Potency,[16],inactive
O=C(c1ccccc1)c1ccc(O)cc1O,Potency,[1],inactive
same,Potency,[2],inactive
same,Potency,[3],inactive
same,Potency,[4],inactive
same,Potency,[6],inactive
same,Potency,[7],inactive
same,Potency,[9],inactive
same,Potency,[10],inactive
same,Potency,[11],inactive
same,max response,[12],-11.1% (inactive) and -19.8% (inactive)
same,Potency,[13],inactive
same,Potency,[17],inactive
same,Potency,[14],inactive
same,Potency,[15],inactive and 38.9 µM (active)
same,Potency,[16],inactive and 43.6 µM (active)
COc1cccc2c1C(=O)c1c(O)c3c(c(O)c1C2=O)C[C@@](O)(C(=O)CO)C[C@@H]3O[C@H]1C[C@H](N)[C@H](O)[C@H](C)O1,Potency,[1],inactive
same,Potency,[2],5.49 µM (active) and 10.7 µM (active)
same,Potency,[4],inactive
same,Potency,[18],inactive
same,"activity change, positive = activation",[20]; at 42.5 µM (top of the series),-2.08% (inactive) and 0.0204% (inactive)
same,Potency,[5],inactive and 1.69 µM (active)
same,Potency,[6],123 nM (active) and 213 nM (active)
same,Potency,[7],inactive
same,Potency,[8],0.952 µM (active)
same,Potency,[9],inactive
same,Potency,[10],0.346 µM (active)
same,Potency,[11],inactive
same,Potency,[12],97.6 nM (active) and 190 nM (active)
same,Potency,[13],inactive
same,Potency,[17],inactive and 21.3 µM (active)
same,Potency,[14],0.952 µM (active)
same,Potency,[15],inactive and 21.3 µM (active)
same,Potency,[16],inactive
COc1ccccc1/C=C/C=O,Potency,[1],31.4 µM (active) and 54.5 µM (active)
same,outcome,[19],inactive
same,Potency,[3],inactive
same,Potency,[4],inactive
same,Potency,[5],inactive
same,Potency,[7],inactive
same,Potency,[8],inactive
same,Potency,[9],inactive
same,Potency,[10],inactive
same,Potency,[11],inactive
same,Potency,[13],inactive
same,Potency,[17],inactive
same,Potency,[14],inactive
same,Potency,[15],inactive
same,Potency,[16],inactive
CCC(C)(O)CCCC(C)C (stereo not drawn),Potency,[1],inactive
same,outcome,[19],inactive
same,Potency,[3],inactive
same,Potency,[4],inactive
same,Potency,[5],inactive
same,Potency,[6],inactive
same,Potency,[7],inactive
same,Potency,[8],inactive
same,Potency,[9],inactive
same,Potency,[10],inactive
same,Potency,[11],inactive
same,max response,[12],0.571% (inactive) and 1.24% (inactive)
same,Potency,[13],inactive
same,Potency,[14],inactive
same,Potency,[15],inactive
same,Potency,[16],inactive
CCOC(=O)C(C#N)=C(c1ccccc1)c1ccccc1,Potency,[1],inactive
same,outcome,[19],inactive
same,Potency,[3],inactive
same,Potency,[4],inactive
same,Potency,[18],48.6 µM (active)
same,Potency,[6],inactive
same,Potency,[7],inactive
same,Potency,[9],inactive
same,Potency,[10],inactive
same,Potency,[11],inactive
same,max response,[12],-18.4% (inactive) and -13.3% (inactive)
same,Potency,[13],inactive
same,Potency,[17],inactive
same,Potency,[14],inactive
same,Potency,[15],inactive
same,Potency,[16],inactive
CCCCOCCOCCOCCO,Potency,[1],inactive
same,outcome,[19],inactive
same,Potency,[3],inactive
same,Potency,[4],inactive
same,Potency,[18],inactive
same,"activity change, positive = activation",[20]; at 42.5 µM (top of the series),2.27% (inactive)
same,"activity change, positive = activation",[20]; at 92.4 µM (top of the series),-1.73% (inactive)
same,Potency,[6],inactive
same,Potency,[7],inactive
same,Potency,[8],inactive
same,Potency,[9],inactive
same,Potency,[10],inactive
same,Potency,[11],inactive
same,max response,[12],3.72% (inactive) and 4.47% (inactive)
same,Potency,[13],inactive
same,Potency,[14],inactive
same,Potency,[15],inactive
same,Potency,[16],inactive
